Assay results reported in PubChem BioAssay (EPA / NIEHS).
Records with an inconclusive call do not appear. Activity calls are given as the source filed them. Rule for the calls, unless noted: active = hit-call score of the fitted dose curve at least 0.9, where 1 is the maximum; inconclusive = response in the unintended direction; inactive = score below 0.9. Where a SMILES comes first, the peptide text is derived from it. [ ]: non-standard residue; d: D form. The star is where a group is joined. Sta = CC(C)C[C@H](N)[C@@H](O)CC(=O)O; Isovaleryl = CC(C)CC(=O)*

Tests used:
[1] = target: Cellular tumor antigen p53 (Homo sapiens) (UniProt P04637); assay: TOX21_p53_BLA_p2_ratio: Tox21 HCT-116 p53 Agonism Beta-lactamase Assay, Ratio, Phase 2 (AID 2283592)
Sequence of Cellular tumor antigen p53 (Homo sapiens) (P04637 whole entry, looked up): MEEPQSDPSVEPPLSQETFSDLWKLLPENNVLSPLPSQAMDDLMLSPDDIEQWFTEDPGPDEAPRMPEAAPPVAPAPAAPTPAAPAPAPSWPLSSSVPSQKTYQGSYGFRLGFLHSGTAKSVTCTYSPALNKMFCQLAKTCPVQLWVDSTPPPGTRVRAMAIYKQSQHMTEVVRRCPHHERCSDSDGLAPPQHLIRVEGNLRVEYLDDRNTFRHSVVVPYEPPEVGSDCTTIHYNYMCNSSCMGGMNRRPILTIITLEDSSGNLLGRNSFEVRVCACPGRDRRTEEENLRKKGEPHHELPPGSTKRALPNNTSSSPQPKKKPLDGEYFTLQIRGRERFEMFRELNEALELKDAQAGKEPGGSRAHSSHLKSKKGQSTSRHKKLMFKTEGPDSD
Method in brief: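 HCT-116 cells with p53-responsive beta-lactamase reporter, 4000 cells/well, preincubated 5 h, then compound in DMSO (217-fold dilution) for 16 h at 37C. CCF4-AM substrate 2 h at room temperature; 460/530 nm emission ratio fitted upward versus DMSO.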

[2] = target: Cellular tumor antigen p53 (Homo sapiens) (UniProt P04637); assay: TOX21_p53_BLA_p5_ratio: Tox21 HCT-116 p53 Agonism Beta-lactamase Assay, Ratio, Phase 5 (AID 2283599)
Method in brief: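 HCT-116 cells carrying a p53-inducible beta-lactamase reporter were seeded at 4000 cells/well and dosed after 5 h with compound in DMSO (217-fold dilution). After 16 h at 37C, CCF4-AM substrate was added for 2 h, and the 460/530 nm emission ratio was scored as gain-of-signal versus DMSO.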

[3] = TOX21_p53_BLA_p5_viability: Viability Assessment in the Tox21 HCT-116 p53 Agonism Beta-lactamase Assay, Phase 5 (AID 2283600)
Method in brief: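 HCT-116 p53 beta-lactamase reporter cells, 4000/well, were exposed to compound (pin transfer, 217-fold dilution) for 16 hours at 37C. Cellular ATP was read by CellTiter-Glo luminescence after 30 min at room temperature.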

[4] = target: Cellular tumor antigen p53 (Homo sapiens) (UniProt P04637); assay: TOX21_p53_BLA_p4_ratio: Tox21 HCT-116 p53 Agonism Beta-lactamase Assay, Ratio, Phase 4 (AID 2283601)
Method in brief: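 HCT116 cells carrying an inducible beta-lactamase reporter were plated at 4000 cells/well, rested 5 h, then exposed to compounds in DMSO (217-fold dilution) for 16 h at 37C. CCF4-AM substrate was loaded 2 h at room temperature; 460/530 nm emission ratio scored gain-of-signal versus DMSO.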

[5] = TOX21_p53_BLA_p4_viability: Viability Assessment in the Tox21 HCT-116 p53 Agonism Beta-lactamase Assay, Phase 4 (AID 2283597);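 note: hits lower the luminescence signal meaning cytotoxicity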
Method in brief: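 HCT-116 p53-bla cells, 4000/well, dosed after 5 h attachment and incubated 16 h at 37 °C, 5% CO2. Viability from CellTiter-Glo ATP luminescence after 30 min at room temperature, taken after the beta-lactamase read; loss of signal indicates cytotoxicity.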

[6] = CCTE_Harrill_HTTr_Viability_MCF7: CCTE's 6-hour Cell Viability Assessment for the High-Throughput Transcriptomics (HTTr) Platform, in MCF-7 cells cultured in DMEM + 10% fetal bovine serum, Harrill Lab (AID 2284010; active = hit-call score of the fitted dose curve at least 0.9, where 1 is the maximum; inactive = score below 0.9)
Method in brief: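 Membrane integrity was scored by high-content imaging of propidium iodide dye exclusion after a 6 h exposure across an eight-point dilution series. Data were fitted bidirectionally relative to DMSO as negative control and baseline.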

[7] = CCTE_Harrill_HTTr_Apoptosis_MCF7: CCTE's 6-hour Apoptosis Assessment for the High-Throughput Transcriptomics (HTTr) Platform, in MCF-7 cells cultured in DMEM + 10% fetal bovine serum, Harrill Lab (AID 2284011; active = hit-call score of the fitted dose curve at least 0.9, where 1 is the maximum; inactive = score below 0.9)
Method in brief: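 MCF-7 cells in DMEM + 10% FBS exposed 6 h to chemicals over an eight-point dilution series. Caspase-3/7 activation imaged by high-content CellEvent Green staining; fitted bidirectionally versus DMSO.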

Measured: outcome

CC1=C(C(=O)O)N2C(=O)[C@@H](NC(=O)[C@H](N)c3ccccc3)[C@H]2SC1
inactive: [1] | [2] | [3]

COc1ccc2cc([C@H](C)CO)ccc2c1
inactive: [1] | [2] | [3] | [4]

C=C(C)C(=O)NCCC[N+](C)(C)C
inactive: [1] | [2] | [3] | [4]

CS(=O)(=O)CCNCc1ccc(-c2ccc3ncnc(Nc4ccc(OCc5cccc(F)c5)c(Cl)c4)c3c2)o1
inactive: [1] | [2]

S=C=Nc1ccc(N=C=S)cc1
inactive: [1] | [2] | [3] | [4]

O=C(O)c1ccc(O)cc1O
inactive: [1] | [5] | [4]

NC(Cc1ccccc1)C(=O)O (stereo not drawn)
inactive: [1] | [5] | [4]

CN1C(=O)c2ccc([N+](=O)[O-])cc2C1=O
inactive: [1] | [2] | [3]

COc1ccc(C(=O)NCc2ccc(OCCN(C)C)cc2)cc1OC
inactive: [1] | [5] | [4]

CC(C)S
inactive: [1] | [2] | [3] | [4]

CCCCCCCCCCCCCCCC/C=C/C1CC(=O)OC1=O (stereo not drawn)
inactive: [1] | [2]

Cc1cccc(C(=O)O)c1[N+](=O)[O-]
inactive: [1] | [2] | [4]

CC(C)CC(=O)N[C@H](C(=O)N[C@H](C(=O)N[C@@H](CC(C)C)[C@@H](O)CC(=O)N[C@@H](C)C(=O)N[C@@H](CC(C)C)[C@@H](O)CC(=O)O)C(C)C)C(C)C (Isovaleryl-VV[Sta]A[Sta]-OH)
inactive: [1] | [3] | [4]

CCN1CCCC1CNC(=O)c1cc(S(N)(=O)=O)ccc1OC (stereo not drawn)
not listed: [5]
inactive: all other assays above

O=C(NCCc1c[nH]c2ccccc12)c1cccnc1
inactive: [1] | [2] | [3] | [4]

O=[N+]([O-])c1c(Cl)cc(Cl)cc1Cl
inactive: [1] | [3]

CN1c2c(nc(N)[nH]c2=O)NCC1CNc1ccc(C(=O)NC(CCC(=O)O)C(=O)O)cc1 (stereo not drawn)
inactive: [1] | [3]

c1ccc2c(c1)Sc1ccccc1N2CCN1CCCC1
inactive: [1] | [2] | [4]

CCCCCCOC(=O)c1cccnc1
inactive: [1] | [3] | [4]

NC[C@H]1O[C@H](O[C@H]2[C@H](O[C@@H]3O[C@H](CO)[C@@H](O)[C@H]3O)C(O)[C@H](N)C[C@@H]2N)[C@H](N)[C@@H](O)[C@@H]1O (stereo partly drawn)
inactive: [1] | [2] | [4]

CCCC(=O)C(=O)O
inactive: [1] | [3]

C=C(C)C(=O)OC1CC(C)CC(C)(C)C1 (stereo not drawn)
inactive: [1] | [2] | [4]

FC(F)(F)C(Cl)(Cl)Cl
inactive: [1] | [3] | [4]

CC(C)(CCC(=O)O)C(=O)O
inactive: [1] | [3] | [4]

C=CCCCCCCCC
inactive: [1] | [3] | [4]

CCCN(CCC)C(=O)C(CCC(=O)O)NC(=O)c1ccccc1 (stereo not drawn)
inactive: [1] | [3] | [4]

CCN(CC)CCOC(=O)C(c1ccccc1)C1CCCCC1 (stereo not drawn)
inactive: [1] | [3] | [4]

C[C@@H](O)[C@H]1C(=O)N2C(C(=O)O)=C([C@H]3CCCO3)S[C@H]12
inactive: [1] | [3]

Cc1nc2ccc(Cl)cc2[nH]1
inactive: [1] | [2] | [4]

CC1=NN(c2ccc(C(=O)O)cc2)C(=O)C1
inactive: [1] | [2] | [4]

CCC=O
inactive: [1] | [2] | [4]

OCC(O)COc1ccc(Cl)cc1 (stereo not drawn)
inactive: [1] | [3] | [4]

C=CCCCC
inactive: [1] | [3] | [4]

O=C1c2ccccc2C(=O)N1CO
inactive: [1] | [2] | [3] | [4]

CCc1ccc(CC)cc1
inactive: [1] | [2] | [3] | [4]

CNCC(=O)N[C@@H](CCCN=C(N)N)C(=O)N[C@H](C(=O)N[C@@H](Cc1ccc(O)cc1)C(=O)N[C@H](C(=O)N[C@@H](Cc1cnc[nH]1)C(=O)N1CCC[C@H]1C(=O)N[C@@H](C)C(=O)O)C(C)C)C(C)C
inactive: [1] | [2] | [4]

C=CC(C)(O)CC/C=C(/C)CCC=C(C)C (stereo not drawn)
inactive: [1] | [3]

CC=C(Cl)Cl
inactive: [1] | [2] | [4]

CC(CN1c2ccccc2Sc2cccnc21)N(C)C (stereo not drawn)
inactive: [1] | [2] | [4]

N[C@@H](CS)C(=O)O
inactive: [1] | [3] | [4]

CCOC(=O)[C@H](CCc1ccccc1)N[C@@H](C)C(=O)N1CC2(C[C@H]1C(=O)O)SCCS2
inactive: [1] | [2] | [4]

CCOC(=O)c1ccc(I)cc1
inactive: [1] | [2] | [4]

Cc1cccc(O)c1N
inactive: [1] | [2] | [4]

C#CCN[C@@H]1CCc2ccccc21
inactive: [1] | [2] | [4]

CCCCCCCCCCCCCCC1CO1 (stereo not drawn)
inactive: [1] | [2] | [4]
